Holding throughout (assay): Peg3 promoter luciferase inhibitors, potency, dose response, cell-based, HeLa, CREF/GAPDH counter-screen panel (AID 624167)
In general terms: The purpose of a counterscreen is to sort out artefacts and off-target activity.

Assay [1] has as its target PEG-3 (UniProt Q6IN02). The following applies: CREF/GAPDH counter-screens; HeLa PEG-Prom luciferase reporter, overnight, run 1, dose range 1, at 100 µM (top of the series) unless noted.
The target in assay [2] is PEG-3 (UniProt Q6IN02). The following applies: CREF/GAPDH counter-screens; HeLa PEG-Prom luciferase reporter, overnight, run 2, dose range 1, at 100 µM (top of the series) unless noted.
The test system of assay [3] is Rat fibroblasts (CREF). The following applies: CREF/GAPDH counter-screens; run 1, dose range 1, at 100 µM (top of the series).
For assay [4], the system named is Rat fibroblasts (CREF). The following applies: CREF/GAPDH counter-screens; run 2, dose range 1, at 100 µM (top of the series).

PEG-3, sequence (Q6IN02 whole entry, looked up): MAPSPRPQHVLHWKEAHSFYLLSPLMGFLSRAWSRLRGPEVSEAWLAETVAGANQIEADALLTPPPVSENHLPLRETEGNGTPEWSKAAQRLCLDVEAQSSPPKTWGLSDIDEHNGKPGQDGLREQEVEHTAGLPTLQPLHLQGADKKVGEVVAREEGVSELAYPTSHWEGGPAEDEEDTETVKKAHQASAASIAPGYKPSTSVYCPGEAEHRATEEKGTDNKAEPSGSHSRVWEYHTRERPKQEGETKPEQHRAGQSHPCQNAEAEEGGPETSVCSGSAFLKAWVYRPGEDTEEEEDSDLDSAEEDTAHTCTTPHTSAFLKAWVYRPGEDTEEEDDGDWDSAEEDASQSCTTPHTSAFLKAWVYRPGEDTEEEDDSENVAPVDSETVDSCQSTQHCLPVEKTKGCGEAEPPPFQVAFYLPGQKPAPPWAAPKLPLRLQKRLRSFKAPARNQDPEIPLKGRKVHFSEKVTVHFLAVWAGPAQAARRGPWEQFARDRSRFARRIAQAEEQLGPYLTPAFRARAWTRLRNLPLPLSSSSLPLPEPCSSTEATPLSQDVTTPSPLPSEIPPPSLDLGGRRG

As a reminder, the inhibition is the drop in the measured response relative to a control, in per cent. As to `CCCC(=O)NC(c1ccc(OC)cc1)c1ccc2cccnc2c1O` (stereo not drawn), the inhibition in the assay with PEG-3 [1] was 66.6%; with PEG-3 [2], 88.5%; with Rat fibroblasts (CREF) [3] it was 28.1%; with Rat fibroblasts (CREF) [4], 99.5%.

For the compound `Cc1ccc(C(C[N+](=O)[O-])Sc2ccc(N)cc2)cc1` (stereo not drawn), the inhibition in the assay with PEG-3 [1] came out at 98.7%; with PEG-3 [2], 101%; in the assay on Rat fibroblasts (CREF) [3], 96.1%; in the assay with Rat fibroblasts (CREF) [4] it was 96.3%.

For the compound `COC(=O)c1c(N)sc(C(=O)NCCc2ccccc2)c1C`, the inhibition in the assay with PEG-3 [1] stood at 101%; in the assay with PEG-3 [2], 102%; with Rat fibroblasts (CREF) [3], 93.6%; in the assay on Rat fibroblasts (CREF) [4], 92.9%.

Take `Cc1cc(S(=O)(=O)c2ccc(Cl)cc2)nc(S(=O)(=O)c2ccc(Cl)cc2)c1C#N`: the inhibition with PEG-3 [1] is 99.1%; with PEG-3 [2], 101%; in the assay with Rat fibroblasts (CREF) [3] it was 98.2%; with Rat fibroblasts (CREF) [4], 98.8%.

Take `COc1ccc(C(=O)Nc2nc3ccccc3s2)c(OC)c1`: the inhibition is 101% with PEG-3 [1], 98.8% with PEG-3 [2], 97.3% with Rat fibroblasts (CREF) [3] and 97.7% in the assay on Rat fibroblasts (CREF) [4].

Regarding `CCOc1ccc2c(ccc(/C=C/c3cc(C)c4cccnc4c3O)[n+]2C)c1`, the inhibition was 101% with PEG-3 [1], 99.4% with PEG-3 [2], 98.8% in the assay with Rat fibroblasts (CREF) [3] and 98.5% in the assay with Rat fibroblasts (CREF) [4].

As for `Cc1c([N+](=O)[O-])cc(N2C(=O)C=CC2=O)cc1[N+](=O)[O-]`, the inhibition in the assay with PEG-3 [1] was found to be 102%; with PEG-3 [2] it was 102%; in the assay with Rat fibroblasts (CREF) [3], 99.5%; in the assay with Rat fibroblasts (CREF) [4] it was 100%.

Regarding `O=c1oc2ccccc2cc1-c1cn2ccccc2n1`, the inhibition turned out to be 92.7% in the assay with PEG-3 [1], 94.2% with PEG-3 [2], 94.6% in the assay with Rat fibroblasts (CREF) [3] and 93.7% in the assay with Rat fibroblasts (CREF) [4].

For the compound `O=C(O)c1cccc(COc2ccccc2Cl)c1`, the inhibition with PEG-3 [1] was 96.7%; with PEG-3 [2], 87.5%; in the assay with Rat fibroblasts (CREF) [3], 97%; in the assay on Rat fibroblasts (CREF) [4] it was 72.1%.

Consider `Cc1cc(C(=O)CN2C(=O)c3ccccc3S2(=O)=O)c(C)n1-c1ccccc1`, for which the inhibition in the assay with PEG-3 [1] was 98.9%; with PEG-3 [2], 98%; in the assay with Rat fibroblasts (CREF) [3], 90.6%; in the assay on Rat fibroblasts (CREF) [4], 89.8%.

Regarding `O=C(CCl)N1c2ccccc2Sc2ccc3ccccc3c21`, the inhibition stood at 99.4% with PEG-3 [1], 101% in the assay with PEG-3 [2], 99.4% in the assay on Rat fibroblasts (CREF) [3] and 99.6% with Rat fibroblasts (CREF) [4].

`CC(=O)NC(c1ccc(Cl)cc1)c1ccc2cccnc2c1O` (stereo not drawn): the inhibition with PEG-3 [1] is 97.5%; with PEG-3 [2], 88.3%; in the assay on Rat fibroblasts (CREF) [3] it was 4.58%; in the assay on Rat fibroblasts (CREF) [4], 23%.

`Cc1ccc(-c2cc3c(N=O)c4ccccc4c-3n[nH]2)cc1`: the inhibition with PEG-3 [1] came to 75.1%; in the assay with PEG-3 [2], 86.7%; in the assay with Rat fibroblasts (CREF) [3] it was 87.3%; in the assay on Rat fibroblasts (CREF) [4], 78.5%.

Take `Cc1ccc2nc(-c3ccc4c(c3)OCCO4)cn2c1`: the inhibition with PEG-3 [1] stood at 98.2%; in the assay with PEG-3 [2], 99.6%; with Rat fibroblasts (CREF) [3], 100%; with Rat fibroblasts (CREF) [4], 99.9%.

Turning to `O=C(CN1C(=O)c2ccccc2S1(=O)=O)c1ccc2c(c1)OCCO2`, the inhibition was 102% with PEG-3 [1], 101% with PEG-3 [2], 95.2% with Rat fibroblasts (CREF) [3] and 96% with Rat fibroblasts (CREF) [4].

For the compound `CCc1ccc(/C=C2\SC(=S)N(CCCC(=O)Nc3ccccn3)C2=O)cc1`, the inhibition in the assay with PEG-3 [1] was 92.7%; in the assay with PEG-3 [2] it was 81%; with Rat fibroblasts (CREF) [3] it was -3.09%; with Rat fibroblasts (CREF) [4], 94.6%.

Regarding `CN(C)c1ccc(/C=C/c2nc3ccccc3s2)cc1`, the inhibition with PEG-3 [1] came to 94.8%; with PEG-3 [2], 89.3%; with Rat fibroblasts (CREF) [3] it was 96.6%; in the assay on Rat fibroblasts (CREF) [4], 94.9%.

Take `Oc1c(Br)cc(Br)c2cccnc12`: the inhibition with PEG-3 [1] came to 81.8%; with PEG-3 [2], 71%; with Rat fibroblasts (CREF) [3], 88.2%; in the assay on Rat fibroblasts (CREF) [4] it was 94.5%.

Consider `O=C(Nc1nc2ccccc2[nH]1)c1ccccc1F`, for which the inhibition with PEG-3 [1] is 97.3%; with PEG-3 [2], 98.3%; in the assay with Rat fibroblasts (CREF) [3], 98.8%; with Rat fibroblasts (CREF) [4] it was 99.2%.

Turning to `Cc1oc(-c2ccc3c(c2)OCCO3)cc1C(=O)O`, the inhibition with PEG-3 [1] was determined as 101%; with PEG-3 [2], 99.2%; in the assay on Rat fibroblasts (CREF) [3] it was 84.4%; in the assay on Rat fibroblasts (CREF) [4], 81.3%.

On to `CN[C@H]1C[C@H]2c3[nH]c4ccc(-c5ccc(OC)cc5)cc4c3CCN2C(=O)[C@H]1[C@H](C)O`, for which the inhibition with PEG-3 [1] is 102%; in the assay with PEG-3 [2] it was 98.8%; in the assay with Rat fibroblasts (CREF) [3] it was 96%; with Rat fibroblasts (CREF) [4], 99.6%.

For `CN=c1scc(-c2cccs2)n1/N=C/c1ccccc1O`, the inhibition with PEG-3 [1] stood at 93.6%; with PEG-3 [2], 102%; in the assay with Rat fibroblasts (CREF) [3], 98.2%; with Rat fibroblasts (CREF) [4], 97.1%.

Consider `CCCS(=O)(=O)c1cnc(C2COc3ccccc3O2)nc1N` (stereo not drawn), for which the inhibition with PEG-3 [1] is 96.2%; with PEG-3 [2] it was 94.6%; in the assay with Rat fibroblasts (CREF) [3], 89.5%; in the assay with Rat fibroblasts (CREF) [4], 87.6%.

For `O=C(O)c1ccc(N/N=C/c2ccc(OC(=O)c3cccc(Cl)c3)cc2)cc1`, the inhibition stood at 101% in the assay with PEG-3 [1], 99.4% with PEG-3 [2], 46.5% in the assay on Rat fibroblasts (CREF) [3] and 40% in the assay on Rat fibroblasts (CREF) [4].

On to `Cc1cccc(OCC(=O)NCC(=O)N/N=C/c2cc(Br)cc(Br)c2O)c1`, for which the inhibition with PEG-3 [1] worked out at 75%; with PEG-3 [2], 86.2%; in the assay on Rat fibroblasts (CREF) [3] it was 65.6%; in the assay with Rat fibroblasts (CREF) [4] it was 74.7%.

Consider `Brc1ccc(N/N=C(/N=Nc2nn[nH]n2)c2ccccc2)cc1`, for which the inhibition with PEG-3 [1] came out at 100%; with PEG-3 [2], 99.8%; in the assay with Rat fibroblasts (CREF) [3], 75.7%; in the assay with Rat fibroblasts (CREF) [4], 70%.

Take `Cc1cc(C2=NNC(=NC3CC3)SC2)c(C)n1-c1ccccc1F`: the inhibition was found to be 98% with PEG-3 [1], 102% in the assay with PEG-3 [2], 96.9% in the assay on Rat fibroblasts (CREF) [3] and 97.5% in the assay with Rat fibroblasts (CREF) [4].

As to `CC1CCN(c2ccc(-c3cccs3)nn2)CC1`, the inhibition in the assay with PEG-3 [1] amounted to 90.2%; with PEG-3 [2], 97.2%; with Rat fibroblasts (CREF) [3], 96.1%; in the assay with Rat fibroblasts (CREF) [4], 96.2%.

With `O=C(NNC(=O)c1cccnc1SCc1cccc([N+](=O)[O-])c1)c1ccccn1`, the inhibition was 65.1% with PEG-3 [1], 56.6% with PEG-3 [2], 46.9% with Rat fibroblasts (CREF) [3] and 42.9% in the assay on Rat fibroblasts (CREF) [4].

Regarding `CCOc1ccc2nc(NC(=O)c3ccccn3)sc2c1`, the inhibition with PEG-3 [1] is 88%; with PEG-3 [2], 83.6%; in the assay with Rat fibroblasts (CREF) [3] it was 87.1%; in the assay with Rat fibroblasts (CREF) [4], 83.4%.

Consider `O=C(Nc1ccc(Cc2ccncc2)cc1)c1ccc([N+](=O)[O-])o1`, for which the inhibition with PEG-3 [1] was determined as 99.1%; with PEG-3 [2], 101%; in the assay with Rat fibroblasts (CREF) [3], 100%; in the assay on Rat fibroblasts (CREF) [4], 99.5%.

As to `O=[N+]([O-])c1ccc(-c2ccc(/C=N/Nc3nc(NCc4ccccc4)nc(N4CCOCC4)n3)o2)cc1`, the inhibition in the assay with PEG-3 [1] worked out at 99.5%; in the assay with PEG-3 [2], 91.5%; with Rat fibroblasts (CREF) [3], 97.5%; with Rat fibroblasts (CREF) [4], 96.9%.
